Of roughly 8,800 targets only a part is listed; those with a hit were picked by preference. About 0.5% of all pairs of compound and target were hits.
Columns and labels:
Assay in all cases: log2 fold change, soluble protein after heating vs DMSO (PISA); higher = thermal stabilisation; K562 lysate, 10 uM; active = over 0.2 and 3.5 SD of the protein, either way, in both replicates (recomputed)
vemurafenib = compound: CCCS(=O)(=O)Nc1ccc(F)c(C(=O)c2c[nH]c3ncc(-c4ccc(Cl)cc4)cc23)c1F [vemurafenib]
Procedure, shortened: (§1)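 Values give the log-two fold change in thermal stability against solvent controls, from duplicates. Crude K562 extract at 1 mg/mL protein, made by dounce homogenisation in PBS pH 7.4 with 1 mM MgCl2, was treated with 10 μM compound for 30 min. After 3 min heating across 48°C-58°C, aliquots were pooled, adjusted to 0.5% NP-40 at 4°C and centrifuged at 21,000xg for 90 min. The supernatant was measured by TMTpro 16plex LC-MS/MS with channel sums equalised.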

[1] = compound: CCCS(=O)(=O)Nc1ccc(F)c(C(=O)c2c[nH]c3ncc(Cl)cc23)c1F
Procedure, shortened: as §1

barasertib = compound: CCN(CCCOc1ccc2c(Nc3cc(CC(=O)Nc4cccc(F)c4)[nH]n3)ncnc2c1)CCOP(=O)(O)O [barasertib]
Procedure, shortened: as §1

[2] = compound: CC[C@@H]1C(=O)N(C)c2cnc(Nc3ccc(C(=O)NC4CCN(C)CC4)cc3OC)nc2N1C1CCCC1
Procedure, shortened: as §1

volasertib = compound: CC[C@@H]1C(=O)N(C)c2cnc(Nc3ccc(C(=O)N[C@H]4CC[C@H](N5CCN(CC6CC6)CC5)CC4)cc3OC)nc2N1C(C)C [volasertib]
Procedure, shortened: as §1

[3] = compound: CCn1c(C(=O)N(C2CC2)C2CC2)cc2c3c(ncn3C)c(Nc3cc(C)n(C)n3)nc21
Procedure, shortened: as §1

[4] = compound: CCn1cc(-c2ccnc3[nH]c(-c4cccc(CN(C)C)c4)cc23)c(-c2ccc(NC(=O)N(C)C)cc2)n1
Procedure, shortened: as §1

[5] = compound: CN1CCC(CNc2ccc3ncc(-c4cccc(OC(F)(F)F)c4)n3n2)CC1
Procedure, shortened: as §1

saracatinib = compound: CN1CCN(CCOc2cc(OC3CCOCC3)c3c(Nc4c(Cl)ccc5c4OCO5)ncnc3c2)CC1 [saracatinib]
Procedure, shortened: as §1

sotrastaurin = compound: CN1CCN(c2nc(C3=C(c4c[nH]c5ccccc45)C(=O)NC3=O)c3ccccc3n2)CC1 [sotrastaurin]
Procedure, shortened: as §1

alvocidib = compound: CN1CC[C@H](c2c(O)cc(O)c3c(=O)cc(-c4ccccc4Cl)oc23)[C@H](O)C1 [alvocidib]
Procedure, shortened: as §1

Tubastatin A = compound: CN1CCc2c(c3ccccc3n2Cc2ccc(C(=O)NO)cc2)C1 [Tubastatin A]
Procedure, shortened: as §1

[6] = compound: CNC(=O)C1=CC=CC=C1NC2=NC(=NC=C2Cl)NC3=C(C=C(C=C3)N4CCOCC4)OC
Procedure, shortened: as §1

defactinib = compound: CNC(=O)c1ccc(Nc2ncc(C(F)(F)F)c(NCc3nccnc3N(C)S(C)(=O)=O)n2)cc1 [defactinib]
Procedure, shortened: as §1

[7] = compound: CNc1nc(-c2ccc3c(N)n[nH]c3c2)cc(N2C[C@@H](C(=O)NC3CCCCC3)CC[C@H]2C)n1
Procedure, shortened: as §1

encorafenib = compound: COC(=O)N[C@@H](C)CNc1nccc(-c2cn(C(C)C)nc2-c2cc(Cl)cc(NS(C)(=O)=O)c2F)n1 [encorafenib]
Procedure, shortened: as §1

[8] = compound: COC(=O)[C@H](CCSC)NC(=O)C1=C(C=C(C=C1)NC[C@H](CS)N)C2=CC=CC=C2
Procedure, shortened: as §1

alisertib = compound: COc1cc(Nc2ncc3c(n2)-c2ccc(Cl)cc2C(c2c(F)cccc2OC)=NC3)ccc1C(=O)O [alisertib]
Procedure, shortened: as §1

[9] = compound: COc1cc2nc(-c3cc(F)ccc3O)nc(N[C@@H]3CNC[C@H]3C(C)(C)O)c2cc1OC
Procedure, shortened: as §1

gefitinib = compound: COc1cc2ncnc(Nc3ccc(F)c(Cl)c3)c2cc1OCCCN1CCOCC1 [gefitinib]
Procedure, shortened: as §1

Measured: log2 fold change

GPR108 (UniProt Q9NPR9)
Sequence of UniProt Q9NPR9 (Q9NPR9 whole entry, looked up): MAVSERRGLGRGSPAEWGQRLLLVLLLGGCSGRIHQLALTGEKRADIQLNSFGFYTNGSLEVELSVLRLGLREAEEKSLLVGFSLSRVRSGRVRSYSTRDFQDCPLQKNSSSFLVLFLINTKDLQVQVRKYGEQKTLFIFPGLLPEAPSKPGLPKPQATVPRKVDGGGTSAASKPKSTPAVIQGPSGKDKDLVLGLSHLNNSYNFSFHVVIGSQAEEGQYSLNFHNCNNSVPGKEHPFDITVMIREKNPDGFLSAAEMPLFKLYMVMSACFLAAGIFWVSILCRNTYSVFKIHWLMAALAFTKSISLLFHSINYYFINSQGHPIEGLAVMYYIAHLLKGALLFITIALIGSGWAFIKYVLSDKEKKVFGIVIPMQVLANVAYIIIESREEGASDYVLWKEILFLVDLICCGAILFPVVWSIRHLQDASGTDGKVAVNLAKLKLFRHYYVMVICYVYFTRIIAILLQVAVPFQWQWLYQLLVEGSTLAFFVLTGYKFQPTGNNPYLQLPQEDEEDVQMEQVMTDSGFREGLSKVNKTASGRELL
inactive: vemurafenib 0.001 | [1] -0.059 | barasertib -0.03 | [2] 0.01 | volasertib 0.03 | [3] 0.031 | [4] 0.057 | [5] 0.01 | saracatinib 0.092 | sotrastaurin 0.019 | alvocidib -0.068 | Tubastatin A -0.034 | [6] 0.075 | defactinib 0 | [7] 0.014 | encorafenib 0.11 | [8] -0.066 | alisertib 0.001 | [9] 0.047 | gefitinib 0.002

KDM5B isoform 2 (UniProt Q9UGL1)
Sequence of UniProt Q9UGL1 (Q9UGL1 whole entry, looked up): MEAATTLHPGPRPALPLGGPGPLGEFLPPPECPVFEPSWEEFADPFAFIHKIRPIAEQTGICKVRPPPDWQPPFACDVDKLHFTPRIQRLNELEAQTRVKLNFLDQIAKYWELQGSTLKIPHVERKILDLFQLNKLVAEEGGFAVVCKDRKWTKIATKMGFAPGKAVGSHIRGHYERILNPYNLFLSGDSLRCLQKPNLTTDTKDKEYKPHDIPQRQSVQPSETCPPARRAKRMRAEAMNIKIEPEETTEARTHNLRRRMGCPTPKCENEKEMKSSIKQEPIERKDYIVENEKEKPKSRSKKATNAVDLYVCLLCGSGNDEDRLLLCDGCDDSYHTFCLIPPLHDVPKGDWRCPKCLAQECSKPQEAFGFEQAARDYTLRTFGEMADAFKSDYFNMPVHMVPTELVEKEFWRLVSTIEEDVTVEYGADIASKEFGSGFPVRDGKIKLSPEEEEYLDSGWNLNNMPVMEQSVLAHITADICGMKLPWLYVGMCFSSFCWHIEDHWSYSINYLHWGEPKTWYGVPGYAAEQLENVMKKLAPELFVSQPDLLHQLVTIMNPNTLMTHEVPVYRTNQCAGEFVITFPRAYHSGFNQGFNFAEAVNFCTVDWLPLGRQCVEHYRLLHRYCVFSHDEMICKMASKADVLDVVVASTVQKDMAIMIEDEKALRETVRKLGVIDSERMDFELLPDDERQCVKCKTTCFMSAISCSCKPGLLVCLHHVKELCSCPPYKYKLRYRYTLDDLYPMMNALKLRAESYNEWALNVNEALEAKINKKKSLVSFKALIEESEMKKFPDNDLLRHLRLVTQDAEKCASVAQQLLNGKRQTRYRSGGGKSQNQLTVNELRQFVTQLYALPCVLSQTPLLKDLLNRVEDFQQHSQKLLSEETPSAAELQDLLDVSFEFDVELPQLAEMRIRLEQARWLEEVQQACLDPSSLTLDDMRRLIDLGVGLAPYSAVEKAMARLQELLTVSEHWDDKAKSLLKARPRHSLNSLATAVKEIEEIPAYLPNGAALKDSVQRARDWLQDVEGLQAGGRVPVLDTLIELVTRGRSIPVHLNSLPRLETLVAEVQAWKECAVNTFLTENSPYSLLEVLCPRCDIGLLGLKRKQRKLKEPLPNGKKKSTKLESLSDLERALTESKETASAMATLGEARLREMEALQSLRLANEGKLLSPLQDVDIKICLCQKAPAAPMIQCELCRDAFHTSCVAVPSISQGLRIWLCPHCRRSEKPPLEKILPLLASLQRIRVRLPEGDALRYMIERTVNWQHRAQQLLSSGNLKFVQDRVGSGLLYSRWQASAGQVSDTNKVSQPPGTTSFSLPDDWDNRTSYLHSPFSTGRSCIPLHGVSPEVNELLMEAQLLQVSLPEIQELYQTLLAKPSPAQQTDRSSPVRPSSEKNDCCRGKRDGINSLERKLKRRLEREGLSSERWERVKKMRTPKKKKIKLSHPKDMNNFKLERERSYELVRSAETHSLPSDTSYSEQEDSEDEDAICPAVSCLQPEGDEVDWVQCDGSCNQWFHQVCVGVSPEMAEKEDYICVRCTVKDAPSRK
inactive: vemurafenib 0.043 | [1] 0.073 | barasertib 0.039 | [2] 0.138 | volasertib 0.071 | [3] -0.059 | [4] -0.107 | [5] -0.034 | saracatinib -0.113 | sotrastaurin -0.136 | alvocidib -0.048 | Tubastatin A 0.021 | [6] -0.007 | defactinib 0.08 | [7] 0.307 | encorafenib -0.094 | [8] 0.075 | [9] 0.014

GYPA (UniProt P02724)
Sequence of UniProt P02724 (P02724 whole entry, looked up): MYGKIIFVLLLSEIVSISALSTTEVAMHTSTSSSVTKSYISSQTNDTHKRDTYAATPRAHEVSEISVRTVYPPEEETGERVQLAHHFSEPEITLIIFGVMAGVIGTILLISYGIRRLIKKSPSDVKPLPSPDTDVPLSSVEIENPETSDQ
active: [4] 0.587
inactive: vemurafenib -0.011 | [1] -0.008 | barasertib 0.254 | [2] 0.188 | volasertib 0.009 | [3] -0.081 | [5] -0.259 | saracatinib 0.01 | sotrastaurin 0.011 | alvocidib 0.311 | Tubastatin A 0.068 | [6] 0.005 | defactinib 0.063 | [7] 0.207 | encorafenib -0.004 | [8] -0.015 | [9] 0.06

INTS14 (UniProt Q96SY0)
Sequence of UniProt Q96SY0 (Q96SY0 whole entry, looked up): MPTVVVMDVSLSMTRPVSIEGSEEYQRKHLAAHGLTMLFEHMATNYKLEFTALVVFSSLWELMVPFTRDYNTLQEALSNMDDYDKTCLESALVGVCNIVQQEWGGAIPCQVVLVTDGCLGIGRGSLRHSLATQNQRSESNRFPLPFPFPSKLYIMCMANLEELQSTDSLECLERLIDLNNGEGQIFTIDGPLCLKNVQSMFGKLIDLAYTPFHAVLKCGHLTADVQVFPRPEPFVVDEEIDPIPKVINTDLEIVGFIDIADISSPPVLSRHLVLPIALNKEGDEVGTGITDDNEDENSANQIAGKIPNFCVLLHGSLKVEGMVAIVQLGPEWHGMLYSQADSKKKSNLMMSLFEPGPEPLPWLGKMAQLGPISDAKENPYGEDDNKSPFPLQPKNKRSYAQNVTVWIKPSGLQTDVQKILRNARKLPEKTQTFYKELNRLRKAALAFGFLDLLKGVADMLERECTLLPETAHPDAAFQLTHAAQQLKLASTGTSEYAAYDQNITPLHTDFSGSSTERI
inactive: vemurafenib -0.046 | [1] 0.034 | barasertib -0.021 | [2] 0.019 | volasertib -0.013 | [3] -0.017 | [4] -0.071 | [5] 0.008 | saracatinib -0.019 | sotrastaurin 0.001 | alvocidib -0.001 | Tubastatin A -0.066 | [6] 0.032 | defactinib 0.025 | [7] 0.02 | encorafenib 0.006 | [8] -0.1 | alisertib -0.018 | [9] 0.015 | gefitinib -0.003

HNRNPL (UniProt P14866)
Sequence of UniProt P14866 (P14866 whole entry, looked up): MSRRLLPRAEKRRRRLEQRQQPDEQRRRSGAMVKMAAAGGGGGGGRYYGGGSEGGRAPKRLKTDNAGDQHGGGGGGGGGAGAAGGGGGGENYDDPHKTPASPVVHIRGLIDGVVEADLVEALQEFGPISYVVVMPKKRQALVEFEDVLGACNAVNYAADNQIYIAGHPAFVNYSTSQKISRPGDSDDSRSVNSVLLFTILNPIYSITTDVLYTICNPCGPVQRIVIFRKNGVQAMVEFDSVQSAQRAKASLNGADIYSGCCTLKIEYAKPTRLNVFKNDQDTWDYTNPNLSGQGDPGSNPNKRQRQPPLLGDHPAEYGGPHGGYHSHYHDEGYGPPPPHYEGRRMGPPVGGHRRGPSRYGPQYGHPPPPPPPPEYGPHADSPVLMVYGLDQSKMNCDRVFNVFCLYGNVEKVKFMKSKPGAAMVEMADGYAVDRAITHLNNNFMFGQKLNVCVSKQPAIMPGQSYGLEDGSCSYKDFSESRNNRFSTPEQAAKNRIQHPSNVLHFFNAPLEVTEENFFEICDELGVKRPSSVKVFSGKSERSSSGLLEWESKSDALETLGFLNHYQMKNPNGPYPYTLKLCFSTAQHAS
inactive: vemurafenib 0.01 | [1] 0.023 | barasertib 0.021 | [2] -0.052 | volasertib -0.047 | [3] 0.061 | [4] -0.012 | [5] -0.056 | saracatinib 0.017 | sotrastaurin 0.023 | alvocidib 0.035 | Tubastatin A -0.174 | [6] 0.016 | defactinib 0.015 | [7] -0.02 | encorafenib 0 | [8] 0.073 | alisertib -0.026 | [9] -0.007 | gefitinib -0.019

HIST2H2BC (UniProt Q6DN03)
Sequence of UniProt Q6DN03 (Q6DN03 whole entry, looked up): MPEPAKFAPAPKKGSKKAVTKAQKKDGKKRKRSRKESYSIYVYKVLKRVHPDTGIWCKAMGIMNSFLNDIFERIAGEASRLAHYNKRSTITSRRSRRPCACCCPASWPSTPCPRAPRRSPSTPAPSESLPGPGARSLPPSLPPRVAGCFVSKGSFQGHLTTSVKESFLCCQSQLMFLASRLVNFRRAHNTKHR
active: [4] 0.291
inactive: vemurafenib -0.261 | [1] 0.026 | barasertib -0.029 | [2] -0.05 | volasertib 0.013 | [3] 0.033 | [5] -0.024 | saracatinib 0 | sotrastaurin -0.01 | alvocidib 0.024 | Tubastatin A 0.004 | [6] 0.019 | defactinib -0.148 | [7] -0.003 | encorafenib 0.092 | [8] 0.143 | alisertib 0.005 | [9] 0.008 | gefitinib -0.12

KBTBD2 (UniProt Q8IY47)
Sequence of UniProt Q8IY47 (Q8IY47 whole entry, looked up): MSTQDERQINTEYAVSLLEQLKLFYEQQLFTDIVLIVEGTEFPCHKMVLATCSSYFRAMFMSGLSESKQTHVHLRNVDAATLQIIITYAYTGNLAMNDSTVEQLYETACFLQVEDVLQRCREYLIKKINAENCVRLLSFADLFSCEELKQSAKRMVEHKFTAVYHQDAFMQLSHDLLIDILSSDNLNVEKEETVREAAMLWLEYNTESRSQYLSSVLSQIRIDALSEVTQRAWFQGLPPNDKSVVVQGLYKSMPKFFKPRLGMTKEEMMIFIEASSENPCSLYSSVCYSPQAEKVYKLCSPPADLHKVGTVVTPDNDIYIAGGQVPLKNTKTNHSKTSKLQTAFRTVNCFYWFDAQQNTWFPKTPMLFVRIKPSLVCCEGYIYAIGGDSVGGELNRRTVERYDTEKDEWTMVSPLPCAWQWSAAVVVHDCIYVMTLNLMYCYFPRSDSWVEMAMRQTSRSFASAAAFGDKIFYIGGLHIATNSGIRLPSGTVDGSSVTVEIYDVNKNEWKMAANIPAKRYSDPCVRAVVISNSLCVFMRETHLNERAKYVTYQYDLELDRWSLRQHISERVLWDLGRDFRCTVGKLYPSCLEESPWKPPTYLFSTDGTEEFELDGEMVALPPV
inactive: vemurafenib -0.035 | [1] 0.006 | barasertib 0.022 | [2] -0.018 | volasertib 0.013 | [3] -0.181 | [4] -0.166 | [5] 0.06 | saracatinib 0.031 | sotrastaurin -0.03 | alvocidib -0.073 | Tubastatin A 0.167 | [6] -0.009 | defactinib -0.013 | [7] -0.036 | encorafenib 0.018 | alisertib -0.053 | [9] -0.01 | gefitinib 0.028
active: [8] -0.362

HAUS7 isoform 2 (UniProt Q99871)
Sequence of UniProt Q99871 (Q99871 whole entry, looked up): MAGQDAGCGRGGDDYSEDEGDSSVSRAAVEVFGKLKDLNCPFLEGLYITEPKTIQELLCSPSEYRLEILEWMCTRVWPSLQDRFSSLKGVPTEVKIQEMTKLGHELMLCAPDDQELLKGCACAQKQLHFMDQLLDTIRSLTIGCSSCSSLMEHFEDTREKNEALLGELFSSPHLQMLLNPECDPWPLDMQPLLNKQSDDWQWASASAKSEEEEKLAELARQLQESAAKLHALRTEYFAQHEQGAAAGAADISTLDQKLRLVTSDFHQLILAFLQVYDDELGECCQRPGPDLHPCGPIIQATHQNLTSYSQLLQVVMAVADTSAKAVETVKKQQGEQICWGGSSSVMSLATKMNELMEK
inactive: vemurafenib -0.054 | [1] 0.006 | barasertib 0.002 | [2] 0.005 | volasertib -0.06 | [3] -0.021 | [4] 0.073 | [5] -0.173 | saracatinib 0.044 | sotrastaurin -0.025 | alvocidib 0.001 | Tubastatin A -0.128 | [6] 0.021 | defactinib -0.045 | [7] -0.021 | encorafenib 0.024 | [8] 0.099 | alisertib 0.031 | [9] -0.135 | gefitinib -0.043

— the supplement of paper PMC10849652
